An excerpt weighted towards active compounds, which were near 2.2% of everything screened.
uPA surface inh = blocks generation of uPA at the cell surface | cell surface uPA generation assay, qHTS | Potency, µM (series often up to 38.3 µM), without a hit: at the top dose activity change, negative = inhibition, hits mostly inhibitors | actives 0.31% (n = 330,000) | AID 540303; active = well fitted inhibition curve with a large enough effect; inconclusive = small, poorly fitted or top-dose-only effect; inactive = no such curve, though single readings can be large or run the other way; tested in mouse RAW 264.7 cells; also: potency is read from the fitted curve at half-maximal effect; % is scaled to controls: 0 for no effect and ±100 for the full control effect; nearly all actives have a fitted effect of over 55% in size
Mm-Cpn inhibitor = blocks the Methanococcus maripaludis chaperonin Mm-Cpn; purified Mm-Cpn ATPase, ADP Transcreener TR-FRET; Potency, µM (titrated, usually from 76.9 µM), without a hit: top-dose activity, negative = inhibition, most hits filed as inhibitors; actives 0.031% (n = 330,000); also: potency is read from the fitted curve at half-maximal effect; % is scaled to controls: 0 for no effect and ±100 for the full control effect; nearly all actives have a fitted effect of over 80% in size
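Compound-treated chaperonin, 25 nM final, turns over 10 uM ATP at 37°C for 30 min following a 10 min preincubation; ADP generated competes with ADP-d2 for Eu-cryptate antibody, lowering FRET.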
GLP1R inv ag = acts as inverse agonist at human GLP-1 receptor. P43220. HEK293 GLP-1R CRE-luciferase, luminescence, 24 h; GLP-1R form is constitutively active. Potency, µM (top dose mostly 38.3 µM), for inactives: top-dose activity change, negative = inhibition, usual class: inhibitors. actives 1.6% (n = 410,000); also: potency is read from the fitted curve at half-maximal effect; % is scaled to controls: 0 for no effect and ±100 for the full control effect; nearly all actives have a fitted effect of over 55% in size
Target sequence (P43220 whole entry, looked up): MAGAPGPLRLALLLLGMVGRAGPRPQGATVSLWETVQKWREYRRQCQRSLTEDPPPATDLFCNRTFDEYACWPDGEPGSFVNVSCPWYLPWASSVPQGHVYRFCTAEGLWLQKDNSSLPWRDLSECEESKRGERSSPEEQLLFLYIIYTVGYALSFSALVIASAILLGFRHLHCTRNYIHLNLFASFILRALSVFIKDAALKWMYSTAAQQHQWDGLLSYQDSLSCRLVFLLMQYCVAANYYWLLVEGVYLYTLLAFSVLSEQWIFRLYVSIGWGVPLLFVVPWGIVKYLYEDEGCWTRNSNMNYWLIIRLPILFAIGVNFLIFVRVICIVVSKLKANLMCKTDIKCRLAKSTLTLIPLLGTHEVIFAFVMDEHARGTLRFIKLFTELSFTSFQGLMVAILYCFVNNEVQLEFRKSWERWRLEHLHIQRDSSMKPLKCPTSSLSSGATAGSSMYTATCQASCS
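Readout was luciferase luminescence, measured 12 min after detection reagent at room temperature. Beforehand, GLP-1R reporter HEK293 cells had sat 12 h, then received compounds for 24 hr at 37 deg C.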
GLP1R cytotox = cytotoxic in the GLP-1 receptor inverse agonist counter-screen; Potency, µM (titrated, usually from 38.3 µM), for inactives: at the top dose activity change, negative = inhibition, actives largely listed as inhibitors; actives 0.13% (n = 410,000); HEK293 cAMP-luciferase reporter cells, luminescence, 24 h;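 also: loss of luciferase light is scored as toxicity; potency is read from the fitted curve at half-maximal effect; % is scaled to controls: 0 for no effect and ±100 for the full control effect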
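To flag toxic compounds, the library was rerun on cells for 24 hr at 37 deg C and 5% CO2. Viability-linked luminescence was captured 12 min after adding luciferase detection reagent.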
GLP1R ag = agonists of human GLP-1 receptor; actives 0.007% (n = 380,000); HEK293 GLP-1R CRE-luciferase, luminescence, 4-6 h; cells express a hypersensitive GLP-1R form; P43220; Potency, µM (titrated, usually from 45.6 µM), for the others: at the top dose activation, most hits filed as activators; also: potency is read from the fitted curve at half-maximal effect; % of control where 0% means no effect
CCT chaperon mod = changes cytosolic chaperonin activity; purified chaperonin ATPase assay, HTRF ADP detection, 30 min; activity change, % (test concentration not listed), hits read low; AID 651819; actives 0.3% (n = 360,000); in the data active = activity change below about -30%; also: % is scaled to controls: 0 for no effect and ±100 for the full control effect
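We incubate TRiC, 40 or 20 nM final, with library compounds at 76 uM and 10 uM ATP for 30 min at 37 °C. ADP formed is detected with Transcreener HTRF reagents after 30 min at room temperature.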
The depositor's hits bear a star; u = inconclusive; x = not tested or not shown; [ ] = remark or other dose. Unless noted, calls follow the shape of the dose curve; as a rule, active = well fitted curve in the direction sought with a large enough effect; inconclusive = small, poorly fitted or top-dose-only effect, or another doubt; inactive = no such curve, though single readings can be large; an effect the other way counts as inactive or inconclusive.

SMILES	uPA surface inh	Mm-Cpn inhibitor	GLP1R inv ag	GLP1R cytotox	GLP1R ag	CCT chaperon mod
c1ccc2c(c1)CSc1ccccc1C2C1=NCCN1 (stereo unspecified)	-6%	0%	u	-32%	-2%	-1
C[C@@H]1CN([C@H](C)CO)C(=O)c2c(c3ccccc3n2C)-c2ccccc2CO[C@H]1CN(C)Cc1ccc(C(F)(F)F)cc1	x	x	5µM*	u	-3%	0
CCN1CCN(c2cc(C)c3cc(NC(=O)c4ccc(OC)c(OC)c4)ccc3n2)CC1	7.9µM*	-2%	-1%	u	20%	1
CCOC(=O)[C@]12Cc3cc(OC)ccc3[C@H]1N(Cc1ccccc1)C(=O)c1cc(F)c(F)cc12	u	x	u	12%	7%	-2
COc1ccc(C(C)=O)cc1CSc1nc(NCc2ccccc2)c2ccccc2n1	x	x	-17%	u	x	x
C[C@@H]1[C@H](O)[C@@H](C)C=CC=CCCC=CC=CC=CC=C[C@H](O[C@H]2O[C@@H](C)[C@H](O)[C@@H](N)[C@@H]2O)CC2O[C@](O)(C[C@@H](O)[C@H](O)CC[C@@H](O)C[C@@H](O)C[C@@H](O)CC(=O)O[C@H]1C)C[C@H](O)[C@H]2C(=O)O	x	x	x	x	6%	x
CCn1ccnc1CN1CCCC(C(=O)c2ccc(SC)cc2)C1 (stereo unspecified)	-3%	1%	u	13µM*	10%	0
C[C@]12CCC3C(CCC4=C(Cl)C(=O)CC[C@@]43C)C1CCC2O (stereo partly specified)	x	x	x	x	21%	x
CCOc1ccc(-c2cc(C)[n+](CCc3ccc(OC)c(OC)c3)c(-c3ccc(OCC)cc3)c2)cc1	-17%	-1%	6.3µM*	u	6%	-3
COc1ccc(-c2coc3c(C(=O)Nc4cc(OC)c(OC)c(OC)c4)cccc23)c(C)c1	x	x	4.5µM*	-21%	-5%	1
Cc1ccc(NC(=O)C(CC(C)C)NS(=O)(=O)c2ccc3c(c2)oc(=O)n3C)c(C)c1 (stereo unspecified)	x	x	-15%	u	-1%	x
COc1ccc(C2NCc3ccccc3-n3cccc32)cc1 (stereo unspecified)	-16%	-1%	u	8%	-3%	-2
COc1ccc(C(=O)/C(C#N)=N/Nc2ccc([N+](=O)[O-])cc2)cc1	1µM*	0%	u	u	-2%	-3
O=C(CNC(=O)c1cccc(S(=O)(=O)N2CCc3ccccc32)c1)Nc1ccccc1Br	5%	x	u	-20%	-6%	-3
CCOC(=O)C1=C(N)Oc2cc(C)oc(=O)c2C12C(=O)N1c3c(cccc32)C(C)CC1(C)C (stereo unspecified)	x	x	0%	-5%	2%	-1
O=C(c1[nH]c(C(F)(F)F)nc1-c1ccccc1)N1CCc2c([nH]c3ccccc23)C1	x	x	u	u	-2%	0
COc1ccc(CNS(=O)(=O)c2cc3c(cc2C)N(C)CCO3)cc1	u	-1%	7.9µM*	12%	7%	-1
Cc1ccsc1C(=O)C1CCCN(Cc2cccc(-n3cccn3)c2)C1 (stereo unspecified)	1%	1%	7.9µM*	4%	21%	-5
O=C(Nc1cccc(Cl)c1)c1cc(S(=O)(=O)NCCc2ccc(Cl)cc2)ccc1F	-7%	0%	5.6µM*	u	-3%	0
CCCCn1c(=O)c(C(=O)Nc2cccc(C)c2)c(O)c2ccccc21	22%	0%	15%	3%	-1%	0
CC[n+]1c(-c2ccccc2)c2cc(N)ccc2c2ccc(N)cc21	-12%	x	5.6µM*	u	-30%	-1
O=C(Nc1ccc(Br)cc1)c1cccc(S(=O)(=O)N2CCc3ccccc32)c1	x	x	2µM*	-3%	x	x
CCOc1ccccc1N1CCN(C(=O)c2ccc3c(c2)OCO3)CC1	-3%	-2%	u	u	5%	0
Cc1cccc(-n2ncc3c(NCc4cccnc4)ncnc32)c1	u	1%	-16%	-1%	-2%	-1
Cc1cc(C)c(CN2CCN(C(=O)Cn3cnc4c(NCc5ccccc5)ncnc43)CC2)c(C)c1	u	0%	8.9µM*	-3%	1%	1
SMILES	uPA surface inh	Mm-Cpn inhibitor	GLP1R inv ag	GLP1R cytotox	GLP1R ag	CCT chaperon mod
O=C(c1cc(F)ccc1F)C1CCCN(CCCc2ccccc2)C1 (stereo unspecified)	2%	-4%	u	9%	2%	-30*
O=c1cc(CN2CCN(S(=O)(=O)c3cccc(Cl)c3)CC2)c2ccc(O)cc2o1	2%	-3%	u	381%	13%	1
CC1(O)CCC2C3CCC4=CC(=O)CCC4(C)C3(F)C(O)CC21C (stereo unspecified)	x	x	x	x	10%	x
CCCCCN1C(=O)c2ccccc2[C@@]2(C(=O)OCC)Cc3cc(OC)ccc3[C@@H]12	x	x	8.9µM*	u	-13%	-1
OC(c1ccccc1)(c1ccc(Cl)cc1)C1CN2CCC1CC2 (stereo unspecified)	-8%	-1%	1.6µM*	u	1%	-6
CCN(CC)CCNc1ccc(CO)c2oc3ccccc3c(=O)c12	x	x	u	u	-2%	1
C[C@]12CCC3C(CC[C@H]4C[C@@H](O)CC[C@]34C)C1=CC[C@@H]2O (stereo partly specified)	x	x	9%	-6%	15%	-35*
CCN(CC)c1ccc(/C=N/NC(=O)Cc2cccs2)c(O)c1	-19%	-1%	u	u	1%	1
C=CCC1(O)CCC2C3CCC4=CC(=O)CCC4=C3C=CC21C (stereo unspecified)	x	x	x	x	16%	x
CCN(CC)c1ccc(/C=N/N(c2ccccc2)c2ccccc2)c(O)c1	u	-4%	6.3µM*	22%	-2%	1
C[C@@H]1C[C@H]2OC(=O)C3(CO3)[C@H]2[C@H](O)[C@]2(C)C(=O)C3OC3[C@@H]12 (stereo partly specified)	x	-1%	x	x	x	x
O=C(CF)NC(Nc1cccc2cccnc12)C(Cl)(Cl)Cl (stereo unspecified)	1%	3%	10µM*	1%	2%	-3
C[C@@H]1CN([C@@H](C)CO)C(=O)c2c(c3ccccc3n2C)-c2ccccc2CO[C@H]1CN(C)C(=O)[C@H](C)c1ccccc1	x	x	u	-11%	0%	-9
COc1ccc(-c2cc(CNc3nc(NC(C)C)nc4cc(-c5ccccc5)sc34)on2)cc1	x	x	u	u	7%	0
COC(=O)c1ccc(COc2ccccc2/C=N/NS(=O)(=O)c2ccc(C)cc2)cc1	-27%	1%	0%	u	-12%	-2
CCc1ccc(CNC(=O)c2ccc3c(c2)N=C(C)c2cc(C)ccc2S3)cc1	x	x	u	-46%	-2%	x

Source: PubChem BioAssay
